Molecules are shown by their SMILES. Unmarked numbers belong to inactive results.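 Rule for the calls: active = falling cell viability signal whose fitted half-effect concentration is at most twice the highest valid tested dose; inconclusive = flat curve with 30 to 70 percent loss, or poor fit; inactive = the rest.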

The results in this text go back to PubChem BioAssay AID743331 (Broad Institute, 2014).

A short description of this test: HepG2 cell cytotoxicity, dose response, cytotoxicity control, plate reader, dry powder, set 8 (AID 743331). The conditions noted are these: HepG2 viability, CellTiter-Glo ATP luminescence, 72 h; series mostly up to 15 µM; activity change, negative = cytotoxicity: at the top concentration.
Take `COc1cccc2sc(NC(=O)c3cc(S(=O)(=O)N(C)C)ccc3N3CCCC3)nc12`: the “activity change, negative = cytotoxicity” value was 7.99%.
Take `CN(C)S(=O)(=O)c1ccc(N2CCCC2)c(C(=O)Nc2cccc(F)c2)c1`: the “activity change, negative = cytotoxicity” value was -9.24%.
As to `CN(C)S(=O)(=O)c1ccc(N2CCCC2)c(C(=O)Nc2ccccc2)c1`, the “activity change, negative = cytotoxicity” value was 2.08%.
As for `Cc1ccc(NC(=O)c2cc(S(=O)(=O)N(C)C)ccc2N2CCCC2)cc1`, the figure is -1.89%.
In the case of `Cc1cnc(NC(=O)c2cc(S(=O)(=O)N3CCCCC3)ccc2N2CCCC2)s1` it was 1.41%.
As for `CN(C)CCCN(Cc1cc2ccccc2[nH]c1=O)C(=O)NCc1ccccc1`, the figure is -1.32%; as for `Cc1cnc(NC(=O)c2cc(S(=O)(=O)N(C)C)ccc2N2CCC2)s1`, -4.57%.
Turning to `Cc1cnc(NC(=O)c2cc(S(=O)(=O)N(C)C)ccc2N(C)C)s1`, the “activity change, negative = cytotoxicity” value was 1.98%.
In the case of `COc1ccc2sc(NC(=O)c3cc(S(=O)(=O)N(C)C)ccc3N3CCCC3)nc2c1` it was 36.4%; in that of `CN(C)CCCN(Cc1cc2ccccc2[nH]c1=O)C(=O)Nc1ccccc1`, -8.85%.
In the case of `Cc1cnc(NC(=O)c2cc(S(=O)(=O)N3CCOCC3)ccc2N2CCCC2)s1` it was -0.67%; in that of `Cc1csc(NC(=O)c2cc(S(=O)(=O)N(C)C)ccc2N2CCCC2)n1`, -5.77%.
As for `CCN(CC)c1ccc(S(=O)(=O)N(C)C)cc1C(=O)Nc1ncc(C)s1`, the figure is -2.29%.
With `Cc1cnc(NC(=O)c2cc(S(=O)(=O)N(C)C)ccc2N2CCCC2)s1`, the “activity change, negative = cytotoxicity” value was -14.3%.
As for `CN(C)S(=O)(=O)c1ccc(N2CCCC2)c(C(=O)Nc2nc3ccccc3s2)c1`, the figure is -6.07%; as for `COc1ccc2nc(NC(=O)c3cc(S(=O)(=O)N(C)C)ccc3N3CCCC3)sc2c1`, -6.47%; as for `Cc1cnc(NC(=O)c2cc(S(=O)(=O)N3CCCC3)ccc2N2CCCC2)s1`, 2.46%.
In the case of `Cc1cnc(NC(=O)c2cc(S(=O)(=O)N(C)C)ccc2C2CCCC2)s1` it was 1.69%.
As to `CN(C)S(=O)(=O)c1ccc(N2CCCC2)c(C(=O)Nc2nccs2)c1`, the “activity change, negative = cytotoxicity” value is -1.58%.
